In ChEMBL document CHEMBL4513216, “Probing the Open Global Health Chemical Diversity Library for Multistage-Active Starting Points for Next-Generation Antimalarials” (ACS Infect Dis, 2020):
Screen size: about 68,000 compounds; about 2,700 (4%) showed an effect of 50% or more. This is one part of a sample in which strong results are shown more often than they occur.

System: Plasmodium berghei
Test: Screen against P. berghei liver stage (PbLuc), transformed with Luciferase, at 2uM
Format: functional, HepG2
Conditions: tested at 2 uM

SMILES	INHIBITION [%]
Cn1nccc1CCC(=O)N1CCCC(Cc2cccnc2)C1 (centres undefined)	-24.85
COCCNC(=O)c1cc(C2CC2)nc2onc(C3CCNC3)c12 (centres undefined)	5.75
Cc1cc(C[C@@H]2COC[C@@H]2NC(=O)CCN2Cc3ccccc3C2)on1	14.1
Cn1ncc2c(NC3CCC3)nc(-c3ccncc3)nc21	-24.62
Cc1nn(C)c(N2CCOCC2)c1CNCc1ccnn1C	8.06
COc1ccccc1CCN1CCCC(CN(C)Cc2ccc(C)o2)C1 (centres undefined)	-4.64
COC(=O)C(C)Sc1nnnn1C1CCOCC1 (centres undefined)	-53.55
CC(C)C1CN(c2cccc(C#N)n2)CCCN1Cc1ccc(F)cc1 (centres undefined)	8.26
CN1CCc2nc(C3CCCN(S(=O)(=O)N4CCCC4)C3)ncc2C1 (centres undefined)	-1.51
Cc1ccc(C(=O)N2CC[C@@]3(O)CCCC[C@H]3C2)cc1	16.45
CCCc1nn(C2CCCN(C(C)C)C2=O)c(=O)o1 (centres undefined)	58.69
Fc1ccc(CN2CCCn3cnc(COCC4CC4)c3C2)cc1	25.48
Cc1cc(C(=O)N2CCN(Cc3ccsc3)CC2)c(C)n1C1CC1	53.58
CN(CC1CCCO1)C1CCN(CCc2ccccn2)CC1 (centres undefined)	14.82
COCC1CC2(CCN(c3cc(OC)ncn3)CC2)CN1C(C)C (centres undefined)	-0.45
CCO[C@@H]1C[C@H]2CN(S(=O)(=O)c3cccs3)CCN2C1	-49.68
Cc1nn(C)c(N(C)C)c1CNCc1cccc(Cn2cccn2)c1	50.32
CCC1CN(C(=O)c2cc(CN(C)CCc3ccccc3)on2)CCO1 (centres undefined)	-11.41
CCOC(=O)c1ccccc1NC(=O)CN(C)Cc1ccccc1Cl	16.25
CC(C)(C)c1cc(CN2CCOCC(O)C2)n[nH]1 (centres undefined)	-67.78
Cc1nc(CN(C)CC2CCCN(CCc3ccc(Cl)cc3)C2)no1 (centres undefined)	-7.76
CC(C)NC(=O)CCNC(=O)CCc1cc(Cl)cs1	-31.42
CCc1ncncc1C(=O)N1CCCN(Cc2ccc(C#N)cc2)CC1	68.24
CCCc1nc(C)cc(N2CCNC(C(=O)NCc3cccnc3)C2)n1 (centres undefined)	19.81
CCc1nc(-c2noc3ccc(C(=O)NCCN(C)C)cc23)co1	-18.52
CC(Cc1ccco1)NC(=O)Nc1ccc(N2CCCC2)nc1 (centres undefined)	5.91
COc1ccccc1CCNC(=O)N(C)C(C)CS(C)(=O)=O (centres undefined)	50.46

SMILES	INHIBITION [%]
CCOC(=O)Cn1nnnc1-c1ccccc1	23.9
Nc1nc2nc(C3CCCN(C(=O)c4cncs4)C3)ccc2s1 (centres undefined)	52.82
O=C(C1CCC1)N1CCCC1c1nnc2n1CCCCC2 (centres undefined)	41.56
CS(=O)(=O)N1CCOCC2(CCN(Cc3ccc[nH]3)CC2)C1	-14.21
CC(C)(C)N1CCN(C(=O)Nc2cc(C(F)(F)F)c[nH]c2=O)CC1	-32.3
COCCOCC(=O)NCc1ccc(N(C)C)nc1	64.08
CSc1nc2ncc3c(=O)n(C)ccc3n2n1	19.49
CC(C)OCCN1CCN(C(=O)c2cccc(CC#N)c2)CC1	5.72
O=C(CSc1ccc(F)cc1)NS(=O)(=O)c1ccc2c(c1)OCCO2	13.91
CCCOCC(=O)N1CCc2c(cccc2S(=O)(=O)N2CCOCC2)C1	53.05
COc1cc(N2C[C@@H]3COC[C@]3(COCc3cccc(C)n3)C2)ncn1	0.14
Cc1nc(CNC(=O)NCCC2=CCCC2)oc1C	67.51
O=C(CN1C(=O)CCC1=O)N1CCC(S(=O)(=O)Cc2ccco2)CC1	53.81
CC(C)c1nnc2ccc(N3CCC(C(=O)O)CC3)nn12	16.54
CCC(C)NC(=O)c1ccc(-c2ccco2)[nH]c1=O (centres undefined)	31.51
CN(Cc1cccc(OC(F)(F)F)c1)C(=O)c1cnsn1	10.1
CC(NC(=O)Cn1cccn1)c1ccc2c(c1)OCCO2 (centres undefined)	21.39
O=C(CCN1CCCC1c1cccs1)N1CCc2sccc2C1 (centres undefined)	7.54
Cc1ccc(NC(=O)CS(=O)(=O)NC2CCC(C)CC2)nc1 (centres undefined)	59.03
CS(=O)(=O)NCC1CCCN(C(=O)Nc2ccccc2Cl)C1 (centres undefined)	-7.21
Cc1noc(C)c1CN1CCn2c(COC(C)C)nnc2C1	40.71
Cc1ccc(N2CCO[C@H]3CN(Cc4ccccn4)C[C@H]32)nn1	4.99
Cc1cccc(CS(=O)(=O)c2nnc(N3CCOCC3)s2)c1	22.34
CCCc1nc(C)c(C(=O)NS(=O)(=O)c2ccc(C#N)cc2)s1	55.63
Cn1cc(S(=O)(=O)NCc2ccsc2)cn1	-18.65
CCc1nc(CNCC2(C(N)=O)CCOCC2)cs1	33.9
CC(C)N1CC(NC(=O)c2ccc(Cl)s2)CC1=O (centres undefined)	-28.5
